{"source": "PubChem BioAssay (Tox21)", "note": "Records with an inconclusive call do not appear. Where a call stands in place of a potency, no number is given. Calls of active or inactive are those of the source. The call rests on the fitted dose curve. Potency means the concentration at half of the fitted maximal effect.", "data": [{"test": "qHTS assay for small molecule agonists of the p53 signaling pathway - cell viability (AID 651633); further: nearly all actives have a fitted effect of over 30% in size", "conditions": "p53RE-bla HCT-116 viability, ATP luminescence, 16 h; series mostly up to 83.3 µM", "from_the_text": "National Center for Advancing Translational Sciences [NCATS]\nNIH Chemical Genomics Center [NCGC]\nU.S. Environmental Protection Agency [EPA]\nNational Institutes of Environmental Health Sciences [NIEHS]\nNational Toxicology Program [NTP]\nU.S. Food and Drug Administration [FDA]\np53, a tumor suppressor protein, is activated following cellular insult, including DNA damage and other cellular stresses. The activation of p53 regulates cell fate by inducing DNA repair, cell cycle arrest, apoptosis, or cellular senescence. The activation of p53, therefore, is a good indicator of DNA damage and other cellular stresses. […] The activation of the reporter gene under culture conditions can be detected by fluorescence intensity. This cell line was used to screen the Tox21 compound library in a 1536-well plate format and to identify agonists that activate the p53 signaling pathway.\nTox21 Assay Protocol Summary:\nThe p53RE-bla cells were dispensed at 4,000 cells/5 ul/well in 1536-well black wall/clear bottom plates using a Multidrop dispenser. After the assay plates were incubated at a 37 C/5% CO2 incubator for 5 hours, 23 nL of compounds dissolved in DMSO, positive controls or DMSO only was transferred to the assay plate by a pin tool. The plates were incubated at 37 C for 16 hours. After 1 uL of LiveBLAzerTM B/G FRET substrate was added using a Flying Reagent Dispenser, the plates were incubated at room temperature for 2 hours, and fluorescence intensity was measured by an Envision plate reader.\nFor cell viability readout that measures cytotoxicity, 4 ul/well of CellTiter-Glo reagent was added into the assay plates using a Flying Reagent Dispenser. After 30 min incubation at room temperature, the luminescence intensity in the plates was measured using a ViewLux plate reader.", "values": [{"smiles": "CCOC(=O)[C@H](CCc1ccccc1)N[C@@H](C)C(=O)N1Cc2cc(OC)c(OC)cc2C[C@H]1C(=O)O", "Potency": "inactive"}, {"smiles": "CCCc1c2oc(C(=O)O)cc(=O)c2cc2c(=O)cc(C(=O)O)n(CC)c12", "Potency": "inactive"}, {"smiles": "CC(C)(C)c1cccc(O)c1", "Potency": "inactive"}, {"smiles": "Cc1ccc(C(C)C)cc1O", "Potency": "inactive"}, {"smiles": "CCOC(=O)C1CC(=O)C(=C(O)C2CC2)C(=O)C1", "note": "(stereo not given)", "Potency": "inactive"}, {"smiles": "C=C(C)C(=O)OCCOP(=O)(O)O", "Potency": "inactive"}, {"smiles": "CCOc1ccc(NC(N)=O)cc1", "Potency": "inactive"}, {"smiles": "CCCCCCCOC(=O)CCC", "Potency": "inactive"}, {"smiles": "CCCCNCCCC", "Potency": "inactive"}, {"smiles": "O=C1CCCc2ccccc21", "Potency": "inactive"}, {"smiles": "CCCCCCCCCCCCCCCCOP(=O)([O-])OCC[N+](C)(C)C", "Potency": "inactive"}, {"smiles": "CCCCCCCCCCCCOCCOS(=O)(=O)O", "Potency": "61.1 µM (active)"}, {"smiles": "O=C1N(c2ccccc2)c2ccccc2C1(Cc1ccncc1)Cc1ccncc1", "Potency": "inactive"}, {"smiles": "CO[C@@]1(NC(=O)CSCC#N)C(=O)N2C(C(=O)O)=C(CSc3nnnn3C)CS[C@@H]21", "Potency": "inactive"}, {"smiles": "Cc1ccc([N+](=O)[O-])c(N)c1", "Potency": "inactive"}, {"smiles": "OCCN(CCO)c1ccccc1", "Potency": "inactive"}, {"smiles": "C1CCOC1", "Potency": "inactive"}, {"smiles": "COC(=O)N[C@H](C(=O)N[C@@H](Cc1ccccc1)[C@@H](O)CN(Cc1ccc(-c2ccccn2)cc1)NC(=O)[C@@H](NC(=O)OC)C(C)(C)C)C(C)(C)C", "Potency": "inactive"}, {"smiles": "CC(C)(CO)[C@@H](O)C(=O)NCCC(=O)O", "Potency": "inactive"}, {"smiles": "CC(C)CC(=O)OCc1ccccc1", "Potency": "inactive"}, {"smiles": "CC(=O)Nc1ccc(C)c(Cl)c1", "Potency": "inactive"}, {"smiles": "CN1CCN(C2=Nc3cc(F)ccc3Cc3ccccc32)CC1", "Potency": "inactive"}, {"smiles": "C[C@]12C(=O)OC(=O)[C@H]1[C@H]1C=C[C@@H]2C1", "Potency": "inactive"}, {"smiles": "Cc1c(-c2ccccc2)oc2c(C(=O)OCCN3CCCCC3)cccc2c1=O", "Potency": "inactive"}, {"smiles": "NCCCN1CCN(CCCN)CC1", "Potency": "inactive"}, {"smiles": "O=C(O)[C@@H]1CSCN1", "Potency": "inactive"}, {"smiles": "NC1=NCC2c3ccccc3Cc3ccccc3N12", "note": "(stereo not given)", "Potency": "inactive"}, {"smiles": "CCN1CC(CCN2CCOCC2)C(c2ccccc2)(c2ccccc2)C1=O", "note": "(stereo not given)", "Potency": "inactive"}, {"smiles": "CCNCCO", "Potency": "inactive"}, {"smiles": "CCOc1ccccc1N", "Potency": "inactive"}, {"smiles": "CN1C(=O)CC(c2ccccc2)C1=O", "note": "(stereo not given)", "Potency": "inactive"}, {"smiles": "O=C1CCCCC1C1CCCCC1", "note": "(stereo not given)", "Potency": "inactive"}, {"smiles": "CC(C)CCCCCCc1ccc(OCCOCCO)cc1", "Potency": "inactive"}, {"smiles": "CC(C)C(=O)OC/C=C/c1ccccc1", "Potency": "inactive"}, {"smiles": "CCCCC1CCC(=O)O1", "note": "(stereo not given)", "Potency": "inactive"}, {"smiles": "C=CCc1cc(OC)c(O)c(C(=O)NCCO)c1", "Potency": "inactive"}, {"smiles": "COc1ccc(Nc2ccc(OC)cc2)cc1", "Potency": "inactive"}, {"smiles": "COc1nc(C)nc(NC(=O)NS(=O)(=O)c2ccccc2OCCCl)n1", "Potency": "inactive"}, {"smiles": "Cc1cc2c(s1)Nc1ccccc1N=C2N1CCN(C)CC1", "Potency": "inactive"}, {"smiles": "CCCCOc1cc(C(=O)NCCN(CC)CC)c2ccccc2n1", "Potency": "inactive"}]}]}
